# The sample as a whole holds a higher share of hits than the screen did.
# HIV RNase H inh-1 – inhibitors of HIV-1 reverse transcriptase RNase H | RT-RNase H RNA/DNA duplex cleavage, fluorescence | 65,000 compounds, 1.9% hits | P04585 | inhibition, % at 10 µM; in the data active = inhibition above about 50%
# HIV RNase H inh-2 – confirmation of HIV-1 reverse transcriptase RNase H inhibitors. shares compounds with HIV RNase H inh-1. Recombinant RT RNase H, fluorescent RNA/DNA duplex cleavage. inhibition, % at 10 µM. 1,000 compounds, 39% hits; in the data active = inhibition above about 48%; inconclusive = no clear call, values can overlap the other calls
# * = called active by the depositor; ? = inconclusive.
SMILES,HIV RNase H inh-1,others
CCC(=O)Oc1oc(-c2ccccc2)nc1C=Nc1ccccc1OC,-6,
Cc1ccc2[nH]c3c(=O)n(CCCN4CCOCC4)cnc3c2c1,-5,
CCn1c(=O)c(C(=O)Nn2c(C)nc3ccccc3c2=O)c(O)c2ccccc21,-32,
COc1cc(C2CC(=O)N3CN(c4ccccc4C)CSC3=C2C#N)cc(OC)c1OC (configuration not stated),66*,HIV RNase H inh-2=83*
O=C(O)c1ccc2[nH]c3c(c2c1)CSCC3,66*,HIV RNase H inh-2=-1
CC(c1ccccc1)C1C(C#N)=C(N)SC(N)=C1C#N (configuration not stated),-6,
O=C(Cc1coc2ccc3ccccc3c12)N1CCN(c2ncccn2)CC1,-53,
O=c1c2ccccc2nc2n1CC/C2=C/N1CCN(c2cccc(C(F)(F)F)c2)CC1,15,
Clc1ccccc1-c1nnc2sc(-c3ccco3)nn12,-24,
CCS(=O)(=O)NCCc1csc(C)n1,-7,
CC/C(=N\O)c1ccc(OC)c(OC)c1,-6,
C/C=C/Cn1c(SC)nc2c1c(=O)[nH]c(=O)n2C,77*,HIV RNase H inh-2=?
CCSc1nnc([C@H](C)NC(=O)OC(C)(C)C)o1,-2,
CC(=O)NCC(=O)OCN1C(=O)c2ccccc2C1=O,-11,
CCc1c(C)nc(Nc2nc(C)c3cc(OC)ccc3n2)[nH]c1=O,-46,
COc1ccc2nc(SCC(N)=O)[nH]c2c1,-4,
O=c1c2ccccc2nnn1CSc1ccc2c(c1)OCCO2,-47,
CC(C)c1nnc(NC(=O)c2c(O)c3cccc4c3n(c2=O)CC4)s1,-21,
COc1cc(OC)c(-c2nn3c(-c4ccco4)nnc3s2)cc1OC,-18,
Cc1cc(NC(=O)CSc2ccc(Cl)cc2)no1,14,
CCOc1ccc(-n2c(=O)c3c4c(sc3n(CC(=O)NCc3ccco3)c2=O)CCC4)cc1,57*,HIV RNase H inh-2=87*
O=C(O)C(O)c1ccco1 (configuration not stated),57*,HIV RNase H inh-2=48
CCOC(=O)c1sc(NC(=O)CSc2nc3c(cc2C#N)CCCCCC3)c(C#N)c1C,73*,HIV RNase H inh-2=?
CCOc1ccc(C(=O)Nc2cccc(C)n2)cc1,-10,
CC(C)N(Cc1nnc(-c2ccccc2Cl)o1)C(=O)c1cccc(C#N)c1,-2,
SMILES,HIV RNase H inh-1,others
CC1(C)NC(=O)N(c2ccccc2Cl)C1(C)NO (configuration not stated),-4,
CNC(=O)c1[nH]cnc1C(=O)Nc1cccc(OC)c1,-3,
CCCN(CCC)S(=O)(=O)c1cc(Br)cc2c1N(C(=O)CC)CC2,-19,
OC(CN1CCN(c2ccccc2)CC1)c1ccc2c(c1)CCN2 (configuration not stated),-9,
CCOc1ccc(CC2CC(=O)NC2=O)cc1 (configuration not stated),-14,
CCOC(=O)C1C(=O)NC(SC)=C(C#N)C1c1ccccc1F (configuration not stated),-7,
Cc1ccc(S(=O)c2ccc(C)cc2)cc1,-17,
COc1ccc(C(=O)Nc2cc(Cl)ccc2Cl)c(OC)n1,-6,
CCN1CCN(C(c2cc3cccc(C)c3[nH]c2=O)c2nnnn2Cc2ccccc2)CC1 (configuration not stated),0,
O=C(Nc1ncnc2c1ncn2C1OC(COC(=O)c2ccccc2)C(F)C1O)c1ccccc1 (configuration not stated),1,
CCSc1nnc(NC(=O)C2Cc3ccccc3CN2C(=O)c2ccco2)s1 (configuration not stated),53*,HIV RNase H inh-2=?
COc1cccc(C2CC(=O)N3CN(c4cccc(Cl)c4C)CSC3=C2C#N)c1OC (configuration not stated),25,
O=C1C(=O)N(CCCN2CCOCC2)C(c2cccs2)/C1=C(/O)c1ccc2c(c1)OCO2 (configuration not stated),6,
O=C(Nc1ccc2c(c1)OCCO2)C1CCCN(S(=O)(=O)c2cnc[nH]2)C1 (configuration not stated),-3,
CCOC(=O)c1ccc(N2CSC3=C(C#N)C(c4ccc(OC)cc4OC)CC(=O)N3C2)cc1 (configuration not stated),16,
CCCCNC(=O)c1cnc2n(c1=O)CCS2,-5,
CC(=O)N(CC(=O)O)c1ccccc1C(=O)O,-5,
Cc1cc(NC(=O)CSc2nc(C3CCCCC3)nc3ccccc23)no1,9,
O=C(NCc1ccccc1)N1CCC(n2cnc3cc(F)ccc32)CC1,-2,
Cc1cc(-c2ccccc2)n2ncc(C#N)c2n1,-18,
O=C(COc1ccccc1)Nc1nc(-c2ccc(S(=O)(=O)N3CCOCC3)cc2)cs1,66*,HIV RNase H inh-2=20
COc1ccc(N2CCN(Cc3cc(=O)oc4cc(C)c(Cl)cc34)CC2)cc1,33,
CC1=C(C(=O)N2CCOCC2)C(c2ccccc2F)C2=C(CCCC2=O)N1 (configuration not stated),1,
Cc1nccn1CC(O)COC1CCCCC1 (configuration not stated),1,
Cn1c(-c2ccc(CN3CCCCC3)o2)nc2ccccc21,13,
SMILES,HIV RNase H inh-1,others
O=c1c2[nH]c3ccc(F)cc3c2ncn1CCN1CCOCC1,70*,HIV RNase H inh-2=-1
Cc1cc(NC(=O)c2cc(C3CC3)on2)n(-c2ccccc2)n1,-2,
Fc1cccc(Cl)c1CSc1nnc(COc2cccc3cccnc23)o1,-53,
O=C(CSc1nnc(-c2ccccn2)n1Cc1ccccc1)Nc1ccc2c(c1)OCO2,77*,HIV RNase H inh-2=6
O=C(O)C1CSC2(c3ccc4c(c3)OCCO4)CCC(=O)N12 (configuration not stated),-8,
OCCN1CCN(C(c2cccs2)c2ccc3cccnc3c2O)CC1 (configuration not stated),72*,HIV RNase H inh-2=9
O=S(=O)(c1ccc(S(=O)(=O)N2CCCN(Cc3ccccc3)C2)cc1)N1CCCCCC1,-4,
COC(=O)c1cc(NC(=O)C2CC=CCC2C(=O)O)cc(C(=O)OC)c1 (configuration not stated),-1,
CCOC(=O)C1=C(C)NC(=O)NC1c1cc(C)sc1C (configuration not stated),-6,
O=C(NCc1ccco1)c1nc2ccccc2s1,-4,
COc1ccc(CC(=O)Nc2ccc(-c3noc(-c4cccc(OC)c4)n3)cc2)cc1,79*,HIV RNase H inh-2=62*
COc1cccc(C(=O)NCC(=O)n2nc(C)cc2C)c1,3,
CCCc1cc(=O)[nH]c(/N=C(/NC(=O)c2ccccc2)Nc2ccc3c(c2)OCCO3)n1,61*,HIV RNase H inh-2=48
CC1=C(C#N)C(c2ccoc2)C(C(=O)OCc2ccccc2)=C(N)S1 (configuration not stated),-47,
Cc1ccc(NC(=O)CSc2nnc(-c3ccco3)c(-c3ccco3)n2)cc1,97*,HIV RNase H inh-2=28
COC(=O)c1ccccc1NC(=O)NCc1ccco1,-22,
CCCN1C(=O)c2cc(C(=O)NCc3ccc(OC)cc3)ccc2C1O (configuration not stated),1,
CCN(C(=O)CN1CCN(c2ccc(O)cc2)CC1)c1c(N)n(Cc2ccccc2)c(=O)[nH]c1=O,45,
CCOC(=O)Cc1nc2ccccc2[nH]1,3,
COc1ccc(OC)c(C2CC(=O)N3CN(c4ccc(C)c(Cl)c4)CSC3=C2C#N)c1 (configuration not stated),-6,

# Compound activity from PubChem.
